# Records with an inconclusive call do not appear. A call without a number means that no potency is given here. Activity calls are given as the source filed them. Unless noted, the call rests on the fitted dose curve; in most records, active means well fitted curve in the direction sought with a large enough effect; inconclusive means small, poorly fitted or top-dose-only effect, or another doubt; inactive means no such curve, though single readings can be large; an effect the other way counts as inactive or inconclusive.
# Legend:
# [1] = P-glycoprotein substrates identified in KB-3-1 adenocarcinoma cell line, qHTS therapeutic library screen (AID 1346986); further: nearly all actives have a fitted effect of over 60% in size;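 further: potency means the concentration at half of the fitted maximal effect; potency is for cytotoxicity meaning loss of cell viability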
# Outline: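 In 1536-well format, 500 cells/well received pinned compound titrations and were incubated 72 h, 5% CO2. Viability was read by CellTiter-Glo; cytotoxic if AC50 < 10 uM and efficacy >50%.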
# [2] = P-glycoprotein substrates identified in KB-8-5-11 adenocarcinoma cell line, qHTS therapeutic library screen (AID 1346987); further: nearly all actives have a fitted effect of over 65% in size; further: potency means the concentration at half of the fitted maximal effect
# Outline: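 Compounds are pinned in dose-response onto KB-8-5-11 cells (500 cells/well, colchicine-free medium) and left 72 h at 37 degree C. CellTiter-Glo luminescence then yields AC50 values.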
# [3] = Cytotoxicity counterscreen for inhibitors of SARS-CoV-2 cell entry (AID 1645845; calls by dose curve; further: potency means the concentration at half of the fitted maximal effect; nearly all actives have a fitted effect of over 50% in size)
# Outline: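 Counterscreen run in the same HEK293-ACE2 line as the pseudotyped-particle entry assay, without particles. Viability after 48 h at 37 C was read as ATP luminescence, scaled between cell-containing and cell-free wells.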
# [4] = Primary qHTS for inhibitors of nuclear receptor binding SET domain protein 2 (NSD2) in an isogenic RCH-ACV NSD2 p.E1099K mutant (9B) (AID 1645876); further: potency means the concentration at half of the fitted maximal effect; nearly all actives have a fitted effect of over 70% in size
# [5] = Primary qHTS for inhibitors of nuclear receptor binding SET domain protein 2 (NSD2) in an RCH-ACV wild type WT cells (2C) (AID 1645877); further: nearly all actives have a fitted effect of over 70% in size; further: potency means the concentration at half of the fitted maximal effect
# [6] = target: Glutathione peroxidase 1 (Homo sapiens) (UniProt P07203); experiment: Primary qHTS Assay for Inhibitors of Recombinant Selenoprotein Glutathione Peroxidase 1 (GPX1) (AID 1845191); further: nearly all actives have a fitted effect of over 65% in size
# Chain of Glutathione peroxidase 1 (Homo sapiens) (P07203 whole entry, looked up): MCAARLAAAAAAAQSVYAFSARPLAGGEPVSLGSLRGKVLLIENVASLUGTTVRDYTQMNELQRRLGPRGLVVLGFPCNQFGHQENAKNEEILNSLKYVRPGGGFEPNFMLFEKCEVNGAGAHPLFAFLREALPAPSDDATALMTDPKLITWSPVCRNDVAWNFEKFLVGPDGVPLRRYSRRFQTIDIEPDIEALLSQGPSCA
# Outline: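 GR-coupled readout: NADPH consumption tracked by fluorescence, ex 340/em 450 nm, at t=0 and after 15 min at RT. Final mix 10 nM GPX1, 1 mM GSH, 0.5 mM CHP, 0.5 mM NADPH, 100 nM GR, 0.01% BSA, following 30 min enzyme–compound preincubation.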
# [7] = target: Phospholipid hydroperoxide glutathione peroxidase GPX4 (Homo sapiens) (UniProt P36969); experiment: Primary qHTS Assay for Inhibitors of Recombinant Selenoprotein Glutathione Peroxidase 4 (GPX4) (AID 1845192); further: series mostly up to about 50 µM; nearly all actives have a fitted effect of over 65% in size
# Chain of Phospholipid hydroperoxide glutathione peroxidase GPX4 (Homo sapiens) (P36969 whole entry, looked up): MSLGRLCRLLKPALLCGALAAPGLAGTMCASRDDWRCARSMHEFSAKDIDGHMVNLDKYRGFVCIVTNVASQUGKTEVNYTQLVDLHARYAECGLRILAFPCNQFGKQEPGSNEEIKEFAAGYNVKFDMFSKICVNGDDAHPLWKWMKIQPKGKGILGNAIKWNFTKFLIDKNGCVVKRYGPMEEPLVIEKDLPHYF
# Outline: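 Steps: GPX4 plus compound, 30 min RT; add GR/GSH/NADPH master mix; start with cumene hydroperoxide; read 340/450 nm fluorescence at 0 and 15 min. Finals were 200 nM GPX4, 1 mM GSH, 0.5 mM CHP, 0.5 mM NADPH, 100 nM GR.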
# [8] = qHTS drug screen for cell cycle checkpoint inhibitors in PARPi-resistant BRCA-mutant ovarian cancer cell lines. (AID 1963452; calls by dose curve); details: PEO1/OlaR viability, CellTiter-Glo luminescence, 96 h, stronger effect = lower value
# Outline: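 PEO1, PEO4 and PEO1/OlaR ovarian cancer cells, 600 per well, exposed 96 h at 37C to a dilution series. Viability read by CellTiter-Glo luminescence, normalized to DMSO and empty wells; activity summarized as Z-AUC.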
# [9] = qHTS for Inhibitors of the Functional Ribonucleoprotein Complex (vRNP) of Lassa (LASV) Arenavirus: LASV Primary Screen - GLuc reporter signal (AID 1347082; calls by dose curve; tested in HEK293 reporter line; further: series mostly up to about 57 µM; nearly all actives have a fitted effect of over 60% in size)
# [10] = target: Alpha-galactosidase (Coffea arabica) (UniProt Q42656); experiment: Counterscreen for Glucocerebrosidase Inhibitors: qHTS Assay for Coffee Bean alpha-Galactosidase at pH 4.5 (AID 957); further: series mostly up to about 77 µM
# Chain of Alpha-galactosidase (Coffea arabica) (Q42656 whole entry, looked up): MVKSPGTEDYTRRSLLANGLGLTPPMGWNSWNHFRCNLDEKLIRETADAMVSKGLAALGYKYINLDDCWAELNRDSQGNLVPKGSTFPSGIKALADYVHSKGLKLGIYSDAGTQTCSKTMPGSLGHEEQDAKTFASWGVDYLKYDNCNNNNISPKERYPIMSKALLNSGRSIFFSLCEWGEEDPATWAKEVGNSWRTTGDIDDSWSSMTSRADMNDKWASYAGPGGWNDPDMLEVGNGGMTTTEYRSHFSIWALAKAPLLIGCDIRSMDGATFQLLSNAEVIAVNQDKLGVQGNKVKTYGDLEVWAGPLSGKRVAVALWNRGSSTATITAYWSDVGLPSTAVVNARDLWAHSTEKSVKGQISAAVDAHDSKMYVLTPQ
# Outline: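 Fluorogenic qHTS at pH 4.5 (citrate buffer with Tween-20): 2 nM enzyme, 80 uM 4-MU-alpha-galactoside substrate, compound titrated 0.7 nM to 77 uM, 20 min room temperature. Glycine/NaOH stop; 4-MU read Ex 365/Em 440; Hill-equation AC50 against no-enzyme and enzyme controls.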
# [11] = target: Alpha-galactosidase (Coffea arabica) (UniProt Q42656); experiment: Counterscreen for Glucocerebrosidase Inhibitors: qHTS Assay for Coffee Bean alpha-Galactosidase at pH 5.9 (AID 998)
# Outline: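 Enzyme 2 nM + cpd (0.7 nM–77 uM titration) + 4-MU-alpha-Gal 80 uM, pH 5.9 citrate/Tween-20, RT 20 min, NaOH/glycine stop pH 10, fluor 365/440. Normalized to no-enzyme and full-activity controls; Hill-fit AC50.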
# [12] = High Content Imaging Cell-Based qHTS for Inhibitors of the mTORC1 Signaling Pathway in MEF (Tsc2-/-, p53-/-) Cells (AID 2666);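 further: percent of cells scored positive for phospho-rpS6 Ser235/236 immunostaining by imaging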
# Outline: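 MEF Tsc2-/- p53-/- (empty vector), DMEM/10% FBS; cpd 24 h 37 °C; PFA fix, Alexa-488 p-rpS6 S235/236 Ab, Hoechst; imaged; rapamycin-defined inhibition; % positive cells/well.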
# [13] = Validation screen for inhibitors of Lassa infection (AID 463096; calls by dose curve)
# [14] = target: M-phase phosphoprotein 8 (Homo sapiens) (UniProt Q99549); experiment: qHTS Validation Assay for Inhibitors for MPP8 Chromodomain Interactions with Methylated Histone Tails (AID 488949);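 further: 50 nM MPP8 with 50 nM peptide preformed then compounds added for 30 min; AlphaScreen signal from MPP8 chromodomain bound to biotinylated H3K9me3 peptide; top concentration of the series differs between compounds; nearly all actives have a fitted effect of over 55% in size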
# Chain of M-phase phosphoprotein 8 (Homo sapiens) (Q99549 whole entry, looked up): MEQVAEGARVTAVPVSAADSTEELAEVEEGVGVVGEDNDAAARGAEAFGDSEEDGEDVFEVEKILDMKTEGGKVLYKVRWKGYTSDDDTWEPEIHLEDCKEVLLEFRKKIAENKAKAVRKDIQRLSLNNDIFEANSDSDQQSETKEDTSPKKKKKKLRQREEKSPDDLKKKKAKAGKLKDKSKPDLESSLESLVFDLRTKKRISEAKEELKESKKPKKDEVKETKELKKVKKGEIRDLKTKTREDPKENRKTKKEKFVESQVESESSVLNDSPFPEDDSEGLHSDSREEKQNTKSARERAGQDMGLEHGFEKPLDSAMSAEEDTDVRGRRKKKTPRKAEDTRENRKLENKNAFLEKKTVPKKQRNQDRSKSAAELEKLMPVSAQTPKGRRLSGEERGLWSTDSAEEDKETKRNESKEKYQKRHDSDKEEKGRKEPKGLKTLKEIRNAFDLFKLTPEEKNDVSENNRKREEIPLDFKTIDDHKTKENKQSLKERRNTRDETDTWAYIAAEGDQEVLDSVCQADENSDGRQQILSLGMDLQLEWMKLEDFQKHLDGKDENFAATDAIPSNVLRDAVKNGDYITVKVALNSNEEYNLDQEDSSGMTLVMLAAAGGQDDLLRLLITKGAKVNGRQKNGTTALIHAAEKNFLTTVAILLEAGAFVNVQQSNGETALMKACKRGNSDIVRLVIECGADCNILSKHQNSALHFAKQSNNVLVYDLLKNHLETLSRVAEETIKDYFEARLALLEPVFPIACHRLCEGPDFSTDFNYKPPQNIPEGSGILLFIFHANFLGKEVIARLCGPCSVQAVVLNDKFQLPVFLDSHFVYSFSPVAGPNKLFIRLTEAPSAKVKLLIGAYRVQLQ
# Outline: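 Chemiluminescent proximity assay: histidine-tag capture via nickel acceptor beads, biotin peptide via streptavidin donor beads. Protein and peptide each at 50 nM, pH 7.4, with 30 min incubations at room temperature for complex formation, compound exposure and bead binding.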
# [15] = Inducers of the Endoplasmic Reticulum Stress Response (ERSR) in human glioma: Validation (AID 504836)
# Outline: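 Stably transfected U87-MG glioma cells carrying a GRP78-based luciferase sensor; 16 h compound incubation. Luminescence end-point read 10 min after Bright-Glo addition at room temperature.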
# [16] = target: Ubiquitin carboxyl-terminal hydrolase 1 (Homo sapiens) (UniProt O94782); experiment: Inhibitors of USP1/UAF1: Pilot qHTS (AID 504865);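 further: rhodamine fluorescence freed from ubiquitin-rhodamine substrate followed over time; top concentration of the series differs between compounds; nearly all actives have a fitted effect of over 35% in size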
# Chain of Ubiquitin carboxyl-terminal hydrolase 1 (Homo sapiens) (O94782 whole entry, looked up): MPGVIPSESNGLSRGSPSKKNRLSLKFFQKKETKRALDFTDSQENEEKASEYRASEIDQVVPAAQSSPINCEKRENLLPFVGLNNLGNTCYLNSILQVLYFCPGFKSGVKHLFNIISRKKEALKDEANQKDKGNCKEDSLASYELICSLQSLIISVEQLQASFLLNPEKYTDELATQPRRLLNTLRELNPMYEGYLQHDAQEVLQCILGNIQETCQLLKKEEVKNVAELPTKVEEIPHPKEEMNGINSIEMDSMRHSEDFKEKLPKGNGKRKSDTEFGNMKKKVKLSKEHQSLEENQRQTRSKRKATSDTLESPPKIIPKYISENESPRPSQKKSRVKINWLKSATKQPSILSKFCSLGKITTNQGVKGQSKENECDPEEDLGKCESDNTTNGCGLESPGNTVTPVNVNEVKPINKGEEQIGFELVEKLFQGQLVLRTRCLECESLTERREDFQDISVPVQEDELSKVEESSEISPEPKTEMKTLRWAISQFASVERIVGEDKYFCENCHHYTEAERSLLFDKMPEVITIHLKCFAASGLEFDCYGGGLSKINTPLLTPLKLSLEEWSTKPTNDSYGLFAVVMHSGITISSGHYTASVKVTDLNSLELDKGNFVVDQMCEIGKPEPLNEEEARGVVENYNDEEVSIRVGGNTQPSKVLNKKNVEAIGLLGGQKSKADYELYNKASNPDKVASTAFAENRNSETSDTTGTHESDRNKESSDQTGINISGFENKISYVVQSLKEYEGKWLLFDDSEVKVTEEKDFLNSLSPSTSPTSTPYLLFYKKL
# Outline: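 Enzyme-free wells gave the negative control, while test wells held 1nM USP1/UAF1 preincubated with compound for 15 min at room temperature. Ub-Rho at 150nM final started the reaction, and fluorescence at 480/540 nm was recorded kinetically.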
# [17] = HTS Assay for Allosteric Antagonists of the Human D2 Dopamine Receptor: Hit Validation in HTRF (AID 624455);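 further: stable D1 dopamine receptor cell line scored for blocking the D1 response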
# Outline: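 Inhibition of the D1-mediated response was measured by HTRF. Cells used were a line stably expressing the D1 dopamine receptor.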
# [18] = target: Arylsulfatase A (Homo sapiens) (UniProt P15289); experiment: qHTS screen for enhancers of Arylsulfatase A (ASA1): LOPAC Validation Assay (AID 720538)
# Chain of Arylsulfatase A (Homo sapiens) (P15289 whole entry, looked up): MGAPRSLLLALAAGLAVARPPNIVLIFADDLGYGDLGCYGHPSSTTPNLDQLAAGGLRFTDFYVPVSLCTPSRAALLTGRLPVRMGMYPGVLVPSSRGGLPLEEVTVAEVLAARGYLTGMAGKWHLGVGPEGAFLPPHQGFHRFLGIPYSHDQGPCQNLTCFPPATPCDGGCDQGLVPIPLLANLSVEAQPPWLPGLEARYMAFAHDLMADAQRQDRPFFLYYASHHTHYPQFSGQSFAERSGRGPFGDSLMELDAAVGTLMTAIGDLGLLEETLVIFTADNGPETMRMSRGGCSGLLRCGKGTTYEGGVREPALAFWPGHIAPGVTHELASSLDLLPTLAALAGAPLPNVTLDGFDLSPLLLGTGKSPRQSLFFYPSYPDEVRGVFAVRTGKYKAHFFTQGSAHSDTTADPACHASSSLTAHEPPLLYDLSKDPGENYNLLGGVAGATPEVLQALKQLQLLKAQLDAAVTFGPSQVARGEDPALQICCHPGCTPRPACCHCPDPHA
# Outline: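 Cell-based enhancement test: residual ASA activity in SV40-transformed I179S patient fibroblasts is measured by pNCS turnover (0.5mM final, 14h, room temperature) following 48h compound incubation; higher fluorescence indicates activation.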
# [19] = target: Parathyroid hormone/parathyroid hormone-related peptide receptor (Homo sapiens) (UniProt Q03431); experiment: qHTS for PTHR1 Agonists: Optimization Screen against the NCGC LOPAC library (AID 1347079);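 further: GloSensor cAMP luminescence in HEK-293 GP2 cells expressing human PTHR1 with IBMX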
# Chain of Parathyroid hormone/parathyroid hormone-related peptide receptor (Homo sapiens) (Q03431 whole entry, looked up): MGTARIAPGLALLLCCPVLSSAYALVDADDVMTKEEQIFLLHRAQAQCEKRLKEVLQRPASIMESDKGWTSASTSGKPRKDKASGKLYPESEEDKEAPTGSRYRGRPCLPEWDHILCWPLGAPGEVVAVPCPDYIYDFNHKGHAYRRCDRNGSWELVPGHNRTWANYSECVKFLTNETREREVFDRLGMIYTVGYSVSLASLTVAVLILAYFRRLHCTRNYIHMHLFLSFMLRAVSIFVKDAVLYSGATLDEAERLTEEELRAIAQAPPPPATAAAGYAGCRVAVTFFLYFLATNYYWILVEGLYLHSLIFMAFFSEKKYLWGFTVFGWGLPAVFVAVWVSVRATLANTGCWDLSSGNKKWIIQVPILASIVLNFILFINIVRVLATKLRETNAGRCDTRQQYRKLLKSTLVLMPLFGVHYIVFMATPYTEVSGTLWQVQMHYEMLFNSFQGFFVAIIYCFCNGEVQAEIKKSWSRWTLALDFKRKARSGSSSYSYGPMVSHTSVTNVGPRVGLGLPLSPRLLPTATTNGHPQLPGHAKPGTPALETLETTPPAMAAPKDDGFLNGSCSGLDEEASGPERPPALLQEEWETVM
# Outline: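 HEK-293 GP2 cells, PTHR1 + GloSensor cAMP; 3000 cells/well, o/n. Luciferin + IBMX 0.5mM each (stock), 1 hr 37C. Cpd titration, 1 hr 37C. Lum after 15 min RT. Ctrl M-PTH(1-15) top 10uM.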
# [20] = qHTS for Inhibitors of the Functional Ribonucleoprotein Complex (vRNP) of Lassa (LASV) Arenavirus: Viability assay - alamar blue signal for LASV Primary Screen (AID 1347083; calls by dose curve; tested in HEK293 reporter line; further: series mostly up to about 57 µM; nearly all actives have a fitted effect of over 80% in size)
# [21] = qHTS for Inhibitors of the Functional Ribonucleoprotein Complex (vRNP) of Lymphocytic Choriomeningitis Arenaviruses (LCMV): Viability assay - alamar blue signal for LCMV Primary Screen (AID 1347085; calls by dose curve; tested in HEK293 reporter line; further: series mostly up to about 57 µM; nearly all actives have a fitted effect of over 80% in size)
# [22] = target: Nucleoprotein (Lymphocytic choriomeningitis virus (strain Armstrong)) (UniProt P09992); experiment: qHTS for Inhibitors of the Functional Ribonucleoprotein Complex (vRNP) of Lymphocytic Choriomeningitis Arenaviruses (LCMV): LCMV Primary Screen - GLuc reporter signal (AID 1347086; calls by dose curve; further: series mostly up to about 57 µM; nearly all actives have a fitted effect of over 70% in size)
# Chain of Nucleoprotein (Lymphocytic choriomeningitis virus (strain Armstrong)) (P09992 whole entry, looked up): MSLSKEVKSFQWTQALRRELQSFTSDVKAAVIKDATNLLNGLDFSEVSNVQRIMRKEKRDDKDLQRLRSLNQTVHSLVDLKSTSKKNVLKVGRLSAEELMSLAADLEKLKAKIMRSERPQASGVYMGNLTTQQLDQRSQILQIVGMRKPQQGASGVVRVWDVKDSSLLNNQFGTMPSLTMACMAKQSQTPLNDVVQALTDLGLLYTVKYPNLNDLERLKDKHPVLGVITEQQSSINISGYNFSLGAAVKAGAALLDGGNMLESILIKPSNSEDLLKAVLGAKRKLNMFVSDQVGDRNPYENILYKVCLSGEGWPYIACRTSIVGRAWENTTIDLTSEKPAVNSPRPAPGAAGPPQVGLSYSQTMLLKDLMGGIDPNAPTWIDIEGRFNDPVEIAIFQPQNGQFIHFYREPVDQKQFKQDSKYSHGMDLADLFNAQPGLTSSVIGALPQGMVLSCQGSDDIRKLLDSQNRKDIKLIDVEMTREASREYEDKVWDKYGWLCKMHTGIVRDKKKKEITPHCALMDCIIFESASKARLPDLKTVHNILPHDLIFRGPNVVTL
smiles,measurement,setting,value
O=C(NCCCNc1nc(Nc2ccc(N3CCOCC3)cc2)ncc1C1CC1)C1CCC1,Potency,[1],10.3 µM (active)
same,Potency,[2],11.6 µM (active)
same,Potency,[3],22.4 µM (active)
same,Potency,[4],5.25 µM (active)
same,Potency,[5],7.42 µM (active)
same,Potency,[6],inactive
same,Potency,[7],inactive
same,Z-AUC,[8],0.0288 (inactive)
same,Z-AUC,[8]; measured here: PEO1 parental Z-AUC,-0.267
same,Z-AUC,[8]; measured here: PEO4 Z-AUC,-0.524
CC=CC(=O)N(CC)c1ccccc1C,Potency,[9],inactive
C1CCc2nnnn2CC1,outcome,[10],inactive
same,outcome,[11],inactive
same,Potency,[12],inactive
same,Potency,[13],inactive
same,Potency,[14],inactive
same,outcome,[15],inactive
same,Potency,[16],inactive
same,outcome,[17],inactive
same,Potency,[18],inactive
same,outcome,[19],inactive
same,Potency,[9],inactive
same,Potency,[20],inactive
same,Potency,[21],inactive
same,Potency,[22],inactive
Nc1ccn(CC(CO)OCP(=O)(O)O)c(=O)n1 (stereo not drawn),Potency,[1],inactive
same,Potency,[2],inactive
same,Potency,[5],inactive

# Reference: PubChem BioAssay (NCATS)
